Source: PubChem BioAssay AID602429 (Sanford-Burnham Center for Chemical Genomics, 2012)
Hit rate of the full screen: of about 360,000 compounds, about 1,200 (0.33%) were called active. The entries come from a sample that favours actives as a whole. Unmarked numbers belong to inactive results. Rule as the data show it: active = inhibition above about 37%; inactive = the rest.

biological target: Small ubiquitin-related modifier 1 (Homo sapiens) (UniProt P63165); assay: SUMO1 binding to interaction partners, disruption – biochemical, uHTS, primary screen (AID 602429); conditions: SUMO1 binding to a labelled peptide, TR-FRET, 1 h; at 20 µM; hits give high values
Sequence (P63165 whole entry, looked up): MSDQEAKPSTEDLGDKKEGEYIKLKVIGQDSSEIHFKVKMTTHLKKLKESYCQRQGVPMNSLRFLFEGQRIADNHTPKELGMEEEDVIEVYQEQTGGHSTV

SMILES	inhibition
COc1ccc(C(=O)NC2(C(F)(F)F)NC(=O)N(CCCc3ccccc3)C2=O)c(OC)c1OC (stereo unspecified)	7.81%
CCC(C(=O)N1CCOCC1)n1c(C(=O)OC)cc2occc21 (stereo unspecified)	0.0718%
COc1ccc(-n2nnnc2SCC(=O)NCc2cccs2)cc1	43.1% (active)
Cc1nc([N+](=O)[O-])cn1CC(=O)Nc1ccc2c(c1)OCO2	-6.05%
C#CC(C)(C)NC(=O)c1cnc(-c2ccccc2)nc1-c1ccccc1	1.04%
O=C(CN1CCCCCC1)Nc1c(Cl)cc(Cl)cc1Cl	-1.26%
CC(=O)N1c2ccc(S(=O)(=O)N3CCCC(C(=O)Nc4cccc(F)c4)C3)cc2CC1C (stereo unspecified)	1.06%
COC(=O)c1cccc(NC(=O)CN2CCC(NC(=O)c3cc(OC)c(OC)c(OC)c3)CC2)c1	4.74%
O=C(NCc1ccccc1)c1ccc(CNc2c(N3CCCC3)c(=O)c2=O)cc1	-2.77%
Cc1ccc(NC(=O)Cn2cccc2C2=NC(c3ccccc3)CO2)c(C)c1 (stereo unspecified)	-4.14%
COc1ccc(Br)cc1/C=N/Nc1ccc(S(=O)(=O)Nc2ccccc2C(=O)O)cc1[N+](=O)[O-]	108% (active)
CCOc1ccc(-c2nc(N)ncc2-c2ccccc2OC)c(O)c1	39.4% (active)
Cn1c2ccccc2c(=O)c2c(=O)n(Cc3ccco3)c(COc3ccccc3)nc21	42.3% (active)
CC(=O)Nc1cc(-c2ccc(N3CCN(C)CC3)cc2)cn2c(-c3ccc(F)cc3)cnc12	-43.3%
ONC(=Nc1ccccc1)c1ccccc1Cl	0.653%
Cc1nc(-c2ccccc2)sc1-c1nnc(C2CC2)o1	-25.8%
O=C(COC(=O)c1cc(=O)[nH]c2ccccc12)Nc1nc(-c2cccc(Br)c2)cs1	2.92%
COc1ccc(Cc2cc(-c3ccc(F)cc3)n[nH]c2=O)cc1	-0.22%
OC(COc1ccccc1)CN1CCN(c2cccc(Cl)c2)CC1 (stereo unspecified)	49.6% (active)
COc1ccc(OC)c(NC(=S)N2CCc3ccccc3C2)c1	0.375%
OC(COc1ccc2c(c1)CCC2)CN1CCN(c2cccc(Cl)c2)CC1 (stereo unspecified)	0.823%
COc1ccc(CCNC(=O)C(=O)Nc2ccc3nc4n(c(=O)c3c2)CCCCC4)cc1OC	-4.72%
C=CC1=C(C(=O)O)N2C(=O)[C@@H](NC(=O)/C(=N/OCC(=O)O)c3csc(N)n3)[C@H]2SC1	121% (active)

SMILES	inhibition
CCOc1ccc(C(=O)NCC(=O)N2CCN(c3ccc(C(F)(F)F)cn3)CC2)cc1	-1.81%
COc1ccc(C)cc1N(CC(=O)NC(C)c1ccccc1)S(C)(=O)=O (stereo unspecified)	-0.711%
CCCNC(=O)c1cc(C2CCCN(C(=O)c3ccc4c(c3)CCO4)C2)on1 (stereo unspecified)	-2.48%
N#C/C(=C/c1cccc([N+](=O)[O-])c1)c1nnc2n1CCCCC2	-13.1%
O=C(COC(=O)c1cccc(Cl)c1)Nc1ccc2[nH]c(=O)[nH]c2c1	3.54%
CCn1c(O)c2ccc(C(=O)N=NC(=O)c3cccnc3)cc2c1O	-19.8%
Cc1ccc(NC(=O)c2oc(=O)c3ccccc3c2-c2ccccc2)c(C)c1	3.85%
COc1cccc(NC(=O)COc2cccnc2[N+](=O)[O-])c1	-32.4%
COc1ccc(Cl)cc1NC(=O)CCS(=O)(=O)c1ccc(Br)cc1	71% (active)
Cc1ccc(CCN2CC(C(=O)O)CC2=O)cc1 (stereo unspecified)	0.0169%
Cc1onc(-c2ccccc2)c1C(=O)NNC(=S)NC(=O)c1ccc(F)cc1	61.3% (active)
Cc1ccccc1S(=O)(=O)Cc1ccc(C(=O)NCCN2CCCCC2C)o1 (stereo unspecified)	-2.78%
OCCC1CN(Cc2cnc(-c3ccccc3)s2)CCN1CCc1ccccc1 (stereo unspecified)	-2.45%
COc1ccccc1C(CNC(=O)c1cccc(NS(=O)(=O)c2ccc(Br)cc2)c1)N(C)C (stereo unspecified)	-3.01%
O=C(N/N=C/c1ccco1)c1ccc(C(=O)N/N=C/c2ccco2)o1	36.6% (active)
O=C(Cn1cnc2c(nnn2Cc2ccc(F)cc2)c1=O)NCc1ccc2c(c1)OCO2	1.22%
Cc1ccc(S(=O)(=O)N2CCN(C(=O)Cn3c(=O)cnc4ccccc43)CC2)c(C)c1	-18.5%
C=CCCC(=O)Nc1nc(C)c(-c2csc(Nc3ccc(Cl)cc3)n2)s1	1.48%
CCOc1ccc2[nH]c(=S)sc2c1	6.23%
CSCC[C@H](NC(=O)NC1CCCC1)C(=O)O	2.79%
CCc1nn(CC(=O)N2CCN(c3cc(C)ccc3C)CC2)c(=O)c2cc3occc3n12	2.09%
CCCCNC(=O)Nc1c(C)cc(SC#N)cc1C	-6.49%
Cc1c(Cl)cccc1NC(=O)CCC(=O)N/N=C/c1ccco1	-6.83%

SMILES	inhibition
CCCc1cc(=S)n2c([nH]c3ccccc32)c1C#N	45.4% (active)
C=CCn1c(=S)[nH]c2scc(-c3ccco3)c2c1=O	80.7% (active)
O=C(O)c1ccccc1-c1ccccc1C(=O)Nc1ccccc1Br	-0.773%
Cc1cc(C)n2nc(C(=O)OC(C)C(=O)c3cc(C)c(C)cc3C)nc2n1 (stereo unspecified)	1.78%
O=C(CCNC(=O)c1ccc(Br)cc1)Nc1cccc(S(=O)(=O)N2CCCCC2)c1	0.625%
O=C(CNC(=O)[C@@H]1Cc2ccccc2CN1)NC1CCCCC1	3.02%
Cc1ccsc1/C=N/n1c(=S)[nH]nc(C)c1=O	-0.0625%
COc1ccc([N+](=O)[O-])cc1NC(=O)CC1SC(=Nc2cccc(C)c2C)N(/N=C(\C)c2ccc(C)cc2)C1=O (stereo unspecified)	-1.72%
O=C1NC[C@H](CCCCN2CCN(CCc3ccccc3)C(=O)C2=O)N(CC2CCCCC2)C1=O	0.562%
CCC(CC)c1nnc(NC(=O)C2CCN(C(=O)c3ccco3)CC2)s1	0.246%
Cc1cc(C)c(-c2csc(NC(=O)CCCc3nc4ccccc4c(=O)[nH]3)n2)c(C)c1	0.192%
O=C(CCl)N(Cc1cccc([N+](=O)[O-])c1)c1cccc(Cl)c1	-8.32%
Cn1c(SCC(=O)Nc2ccc(N3CCOCC3)cc2)nnc1C(F)(F)F	3.07%
CC(=O)Nc1ccc(NC(=O)CSc2nnc(C3CC3)n2-c2ccccc2)cc1	3.94%
CCCCCCCCn1c2c(c(=N)c3c1CCC3)CCCC2	-1.62%
O=C(COc1ccc(Cl)cc1)Nc1ccc2oc(=O)ccc2c1	4.58%
N#CC1(NC(=O)COC(=O)CSc2ccc(F)cc2)CCCCC1	1.24%
COc1ccc(OC)c(Nc2nc3ccccc3n3cnnc23)c1	47.2% (active)
COc1cc(C2C(C(=O)Nc3ccccc3OC)=C(C)Nc3ncnn32)ccc1O (stereo unspecified)	-0.861%
COc1c(F)c(F)c(-c2csc(N)n2)c(F)c1F	-2.44%
CCCCn1c(N)c(N(CCOC)C(=O)c2cccc(S(=O)(=O)N3CCCCC3)c2)c(=O)[nH]c1=O	1.21%
Cc1ccc(NC(=S)NC(NC(=O)Cc2cccc3ccccc23)C(Cl)(Cl)Cl)cc1 (stereo unspecified)	0.772%
COc1ccc(C(=O)NCc2ccccc2C)cc1S(=O)(=O)NC1CCCC1	0.24%

SMILES	inhibition
CCOc1ccc(NC(=O)c2ccc(NC(=O)COC(=O)c3ccc(NC(=O)CC#N)cc3)cc2)cc1	58.6% (active)
COCCNC(=S)Nc1cc(S(=O)(=O)N2CCOCC2)ccc1N1CCCCC1	1.91%
O=[N+]([O-])c1c(NCCO)cc(Sc2nc3ccccc3s2)c2nonc12	48.4% (active)
CCCCc1nc(SCC(=O)Nc2nnc(C(C)C)s2)n[nH]1	4.69%
CCCc1nc(-c2cc3cc(C)ccc3[nH]c2=O)no1	-3.17%
CCOC(=O)Cn1nnnc1C	4.96%
CN(C(=O)COC(=O)c1cc(=O)[nH]c2ccccc12)C1CCCCC1	-17.9%
Fc1cc(Br)ccc1NC(=S)Nc1cccnc1	-2.62%
CC(C)C(C(=O)NCc1ccco1)N(CC1CCCO1)C(=O)CNS(=O)(=O)c1ccc(F)cc1 (stereo unspecified)	4.85%
Cc1nnc(SCC(=O)Nc2ccc(S(=O)(=O)Nc3ccc(Cl)nn3)cc2)s1	25.2%
Nc1ccc2[nH]c(=S)sc2c1	65% (active)
O=C(Nc1cccc2c1CCCC2)c1ccc(F)cc1	-0.657%
Cc1c(CCC(=O)O)c(=O)oc2c(C)c(OCc3ccccc3Cl)ccc12	56.6% (active)
CC1CCN(C(=O)COC(=O)c2cc(=O)[nH]c3ccccc23)CC1	-34.7%
CCN(CC(=O)N1CCCC1)S(=O)(=O)c1ccc(F)cc1	0.769%
O=C(NNC(=S)NC(=O)c1cn(-c2ccccc2)nc1-c1ccccc1)c1ccncc1	7.64%
C=C1c2c(Cl)ccc(O)c2C(O)=C2C(=O)[C@]3(O)C(O)=C(C(N)=O)C(=O)[C@@H](N(C)C)[C@@H]3[C@@H](O)C12 (stereo partly specified)	62.7% (active)
O=C(Cn1cnc2ccccc21)N/N=C/c1ccco1	-6.39%
CCN(c1ccccc1)S(=O)(=O)c1cccc(C(=O)NCc2ccccc2CN2CCOCC2)c1	-2.56%
O=C(COc1coc(CN2CCN(c3ccccc3)CC2)cc1=O)N1CCc2ccccc21	-4.23%
CC1(C)OC(=O)N2CCc3ccccc3C21C (stereo unspecified)	3.74%
O=C(Nc1ccccc1Cc1ccccc1)c1ccc2c(c1)SC1=NS(=O)(=O)CCN12	28.2%
